For some assays here: Results with a measured potency or affinity are listed apart.
Experiments:
Parameters in all cases: scale not given: direction of the effect not stated beside the values
[1] = biological target: Protein translocase subunit SecA (Escherichia coli (strain K12)) (UniProt P10408); test: Assay to Identify E. coli SecA ATPase Inhibitors; type: functional; conditions: 30 µM
[2] = biological target: T1, Ubiquitin-activating enzyme e1, putative (Leishmania donovani (strain BPK282A1)) (UniProt E9BSI1); test: Leishmania donovani Ubiquitin Activating Enzyme (LdE1); type: functional; conditions: 30 µM
T1 sequence (whole entry): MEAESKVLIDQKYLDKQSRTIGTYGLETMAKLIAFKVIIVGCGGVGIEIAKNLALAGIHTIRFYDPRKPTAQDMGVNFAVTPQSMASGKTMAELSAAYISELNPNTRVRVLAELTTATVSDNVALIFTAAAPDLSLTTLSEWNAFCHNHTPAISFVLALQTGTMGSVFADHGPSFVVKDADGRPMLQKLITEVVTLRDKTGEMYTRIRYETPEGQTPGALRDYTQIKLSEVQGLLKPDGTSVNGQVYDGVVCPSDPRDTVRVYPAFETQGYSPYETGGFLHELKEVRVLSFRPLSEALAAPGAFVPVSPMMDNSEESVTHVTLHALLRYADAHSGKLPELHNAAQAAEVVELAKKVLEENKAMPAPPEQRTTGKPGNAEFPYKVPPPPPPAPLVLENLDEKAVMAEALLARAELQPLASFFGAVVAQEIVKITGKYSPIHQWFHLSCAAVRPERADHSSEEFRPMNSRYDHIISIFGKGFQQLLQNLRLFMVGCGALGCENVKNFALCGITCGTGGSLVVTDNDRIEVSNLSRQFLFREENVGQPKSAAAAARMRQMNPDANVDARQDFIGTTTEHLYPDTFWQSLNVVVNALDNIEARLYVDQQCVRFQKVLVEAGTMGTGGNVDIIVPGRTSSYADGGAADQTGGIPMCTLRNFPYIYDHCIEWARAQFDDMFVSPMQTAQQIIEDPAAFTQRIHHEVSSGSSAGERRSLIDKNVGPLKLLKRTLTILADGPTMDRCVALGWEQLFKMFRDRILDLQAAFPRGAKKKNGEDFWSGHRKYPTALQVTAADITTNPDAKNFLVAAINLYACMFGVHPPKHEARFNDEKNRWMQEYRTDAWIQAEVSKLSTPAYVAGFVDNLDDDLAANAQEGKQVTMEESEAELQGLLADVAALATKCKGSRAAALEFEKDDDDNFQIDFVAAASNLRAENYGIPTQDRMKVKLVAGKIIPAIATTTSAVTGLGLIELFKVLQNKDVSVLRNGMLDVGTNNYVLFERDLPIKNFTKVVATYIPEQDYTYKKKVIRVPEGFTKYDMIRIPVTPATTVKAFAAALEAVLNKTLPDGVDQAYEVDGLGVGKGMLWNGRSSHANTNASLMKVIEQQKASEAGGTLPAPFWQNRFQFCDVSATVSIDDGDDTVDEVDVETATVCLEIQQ

[3] = biological target: Sialic acid-binding Ig-like lectin 9 (Homo sapiens) (UniProt Q9Y336); test: Hs-Siglec9 ALPHAscreen SOP 20170721; conditions: 10 µM
Sialic acid-binding Ig-like lectin 9 (Homo sapiens), sequence (Q9Y336 whole entry): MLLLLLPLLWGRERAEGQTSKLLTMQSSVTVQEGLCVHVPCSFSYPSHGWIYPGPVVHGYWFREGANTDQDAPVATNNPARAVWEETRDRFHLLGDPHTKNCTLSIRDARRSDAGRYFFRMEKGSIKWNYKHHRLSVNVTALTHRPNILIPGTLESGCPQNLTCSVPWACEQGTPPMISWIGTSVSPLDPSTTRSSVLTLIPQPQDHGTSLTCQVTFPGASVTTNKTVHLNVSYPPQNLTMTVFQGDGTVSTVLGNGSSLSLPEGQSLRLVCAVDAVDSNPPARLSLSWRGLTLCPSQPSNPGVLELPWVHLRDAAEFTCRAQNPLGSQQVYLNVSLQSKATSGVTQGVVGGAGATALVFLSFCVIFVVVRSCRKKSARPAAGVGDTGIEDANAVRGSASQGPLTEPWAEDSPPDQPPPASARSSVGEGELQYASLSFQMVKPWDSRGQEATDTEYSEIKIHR

Trypanosoma cruzi = test: Trypanosoma cruzi phosphomannomutase and mannose-1-phosphate guanylyltransferase assay; type: functional; conditions: 10 µM
[4] = biological target: T2, Arginase-2, mitochondrial (Homo sapiens) (UniProt P78540); test: in vitro enzyme assay to detect the production of urea directly proportional to the activity of Arginase II; type: functional; conditions: 33.3 µM; also: in the data most compounds retested in dose-response had high values
T2 sequence (whole entry): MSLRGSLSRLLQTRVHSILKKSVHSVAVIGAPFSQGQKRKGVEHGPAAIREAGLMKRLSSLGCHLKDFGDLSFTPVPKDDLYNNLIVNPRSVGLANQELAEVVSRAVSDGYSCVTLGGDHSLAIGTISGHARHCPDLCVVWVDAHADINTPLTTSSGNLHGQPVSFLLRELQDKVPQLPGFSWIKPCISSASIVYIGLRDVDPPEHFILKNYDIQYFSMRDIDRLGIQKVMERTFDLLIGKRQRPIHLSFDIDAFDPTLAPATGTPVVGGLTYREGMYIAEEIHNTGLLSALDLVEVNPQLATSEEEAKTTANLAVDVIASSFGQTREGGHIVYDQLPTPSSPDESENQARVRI

[5] = biological target: T3, Proteasome subunit beta (Trypanosoma cruzi) (UniProt O96673); test: Trypanosoma cruzi proteasome chymotrypsin-like activity (TcProtChymo) assay.; also: in the data most compounds retested in dose-response had high values; type: functional; conditions: 9.37 µM
T3 sequence (whole entry): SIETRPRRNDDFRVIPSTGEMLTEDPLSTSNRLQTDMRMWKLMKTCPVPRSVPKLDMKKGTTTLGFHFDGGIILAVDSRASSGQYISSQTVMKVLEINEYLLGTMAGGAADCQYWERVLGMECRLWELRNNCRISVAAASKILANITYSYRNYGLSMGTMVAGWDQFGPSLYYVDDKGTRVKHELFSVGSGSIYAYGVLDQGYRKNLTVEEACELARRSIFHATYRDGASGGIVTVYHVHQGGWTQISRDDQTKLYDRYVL

Homo sapiens = species on record: Homo sapiens; test: To identify inhibition of the IFN signalling (Jak-Stat) pathway via expression of an eGFP reporter gene under the control of an IFN-stimulated response element (ISRE) containing MxA promoter.; type: functional; conditions: 30 µM
[6] = biological target: T4, Tyrosyl-tRNA synthetase, putative (Trypanosoma cruzi (strain CL Brener)) (UniProt Q4DSP6); test: Trypanosoma cruzi tyrosyl tRNA synthetase (TcYRS) _High Tyrosine SOP; type: functional; conditions: 30 µM; also: in the data most compounds retested in dose-response had high values
T4 sequence (whole entry): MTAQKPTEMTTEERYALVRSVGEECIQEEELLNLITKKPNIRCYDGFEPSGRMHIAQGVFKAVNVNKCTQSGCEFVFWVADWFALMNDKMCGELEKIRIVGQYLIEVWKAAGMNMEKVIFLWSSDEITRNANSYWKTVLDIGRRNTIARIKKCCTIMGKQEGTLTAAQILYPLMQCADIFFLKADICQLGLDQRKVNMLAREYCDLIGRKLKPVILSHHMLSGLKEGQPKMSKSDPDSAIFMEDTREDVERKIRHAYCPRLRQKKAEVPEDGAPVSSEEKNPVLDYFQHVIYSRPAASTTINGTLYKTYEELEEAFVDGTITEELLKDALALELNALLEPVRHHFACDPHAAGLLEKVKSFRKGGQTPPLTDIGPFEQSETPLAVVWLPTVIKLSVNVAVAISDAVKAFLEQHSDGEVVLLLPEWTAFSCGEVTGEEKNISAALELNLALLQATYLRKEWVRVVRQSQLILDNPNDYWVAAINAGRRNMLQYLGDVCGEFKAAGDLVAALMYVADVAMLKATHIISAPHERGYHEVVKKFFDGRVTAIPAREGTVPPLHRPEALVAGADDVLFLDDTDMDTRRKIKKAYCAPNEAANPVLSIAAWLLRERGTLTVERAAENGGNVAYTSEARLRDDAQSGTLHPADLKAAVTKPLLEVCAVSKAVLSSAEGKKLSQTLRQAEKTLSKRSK

[7] = biological target: T4, Tyrosyl-tRNA synthetase, putative (Trypanosoma cruzi (strain CL Brener)); test: Trypanosoma cruzi tyrosyl tRNA synthetase (TcYRS) SOP; type: functional; conditions: 30 µM
[8] = biological target: Chromo domain-containing protein 1 (Saccharomyces cerevisiae (strain ATCC 204508 / S288c) (Baker's yeast)) (UniProt P32657); test: ScCHD-1 Enzyme Inhibition Assay; type: functional; conditions: 30 µM; also: in the data most compounds retested in dose-response had high values
Chromo domain-containing protein 1 (Saccharomyces cerevisiae (strain ATCC 204508 / S288c) (Baker's yeast)), sequence (P32657 whole entry, the tested form may be a part): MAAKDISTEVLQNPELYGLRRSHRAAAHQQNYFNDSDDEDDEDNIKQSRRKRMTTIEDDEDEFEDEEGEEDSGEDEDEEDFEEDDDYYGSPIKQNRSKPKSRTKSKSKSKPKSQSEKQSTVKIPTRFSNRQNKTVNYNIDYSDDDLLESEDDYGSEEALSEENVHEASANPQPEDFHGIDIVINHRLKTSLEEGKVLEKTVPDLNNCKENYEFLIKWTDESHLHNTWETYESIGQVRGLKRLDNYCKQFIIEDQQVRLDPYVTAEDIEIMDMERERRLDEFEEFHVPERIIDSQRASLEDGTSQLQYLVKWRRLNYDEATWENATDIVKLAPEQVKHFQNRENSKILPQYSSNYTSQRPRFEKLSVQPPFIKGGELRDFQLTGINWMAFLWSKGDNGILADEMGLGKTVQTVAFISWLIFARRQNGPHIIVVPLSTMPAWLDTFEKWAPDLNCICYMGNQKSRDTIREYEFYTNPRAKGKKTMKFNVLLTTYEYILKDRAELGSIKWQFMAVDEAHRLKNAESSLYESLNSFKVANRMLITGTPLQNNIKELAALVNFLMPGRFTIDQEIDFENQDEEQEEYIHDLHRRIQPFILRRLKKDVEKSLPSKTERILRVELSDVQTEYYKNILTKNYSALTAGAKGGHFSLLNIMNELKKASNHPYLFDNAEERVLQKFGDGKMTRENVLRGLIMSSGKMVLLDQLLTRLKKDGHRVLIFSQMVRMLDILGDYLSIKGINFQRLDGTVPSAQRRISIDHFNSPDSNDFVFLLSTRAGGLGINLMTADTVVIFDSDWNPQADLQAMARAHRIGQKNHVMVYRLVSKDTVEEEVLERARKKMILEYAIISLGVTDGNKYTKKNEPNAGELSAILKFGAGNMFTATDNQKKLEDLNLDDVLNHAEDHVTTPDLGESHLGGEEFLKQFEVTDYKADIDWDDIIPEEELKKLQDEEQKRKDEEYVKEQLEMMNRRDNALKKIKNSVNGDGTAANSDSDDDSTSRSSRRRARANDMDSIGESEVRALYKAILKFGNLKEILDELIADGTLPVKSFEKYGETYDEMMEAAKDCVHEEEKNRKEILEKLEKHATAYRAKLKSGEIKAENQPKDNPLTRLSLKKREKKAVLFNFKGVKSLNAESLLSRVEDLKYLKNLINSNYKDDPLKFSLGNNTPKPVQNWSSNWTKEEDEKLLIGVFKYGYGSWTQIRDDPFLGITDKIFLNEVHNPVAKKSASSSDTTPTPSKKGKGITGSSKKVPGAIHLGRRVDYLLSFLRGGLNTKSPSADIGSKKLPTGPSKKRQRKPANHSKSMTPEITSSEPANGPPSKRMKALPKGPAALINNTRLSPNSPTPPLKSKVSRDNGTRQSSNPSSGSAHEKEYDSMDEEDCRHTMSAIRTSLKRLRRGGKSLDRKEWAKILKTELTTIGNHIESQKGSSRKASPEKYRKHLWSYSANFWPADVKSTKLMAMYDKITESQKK

Protein translocase subunit SecA (Escherichia coli (strain K12)), sequence (P10408 whole entry): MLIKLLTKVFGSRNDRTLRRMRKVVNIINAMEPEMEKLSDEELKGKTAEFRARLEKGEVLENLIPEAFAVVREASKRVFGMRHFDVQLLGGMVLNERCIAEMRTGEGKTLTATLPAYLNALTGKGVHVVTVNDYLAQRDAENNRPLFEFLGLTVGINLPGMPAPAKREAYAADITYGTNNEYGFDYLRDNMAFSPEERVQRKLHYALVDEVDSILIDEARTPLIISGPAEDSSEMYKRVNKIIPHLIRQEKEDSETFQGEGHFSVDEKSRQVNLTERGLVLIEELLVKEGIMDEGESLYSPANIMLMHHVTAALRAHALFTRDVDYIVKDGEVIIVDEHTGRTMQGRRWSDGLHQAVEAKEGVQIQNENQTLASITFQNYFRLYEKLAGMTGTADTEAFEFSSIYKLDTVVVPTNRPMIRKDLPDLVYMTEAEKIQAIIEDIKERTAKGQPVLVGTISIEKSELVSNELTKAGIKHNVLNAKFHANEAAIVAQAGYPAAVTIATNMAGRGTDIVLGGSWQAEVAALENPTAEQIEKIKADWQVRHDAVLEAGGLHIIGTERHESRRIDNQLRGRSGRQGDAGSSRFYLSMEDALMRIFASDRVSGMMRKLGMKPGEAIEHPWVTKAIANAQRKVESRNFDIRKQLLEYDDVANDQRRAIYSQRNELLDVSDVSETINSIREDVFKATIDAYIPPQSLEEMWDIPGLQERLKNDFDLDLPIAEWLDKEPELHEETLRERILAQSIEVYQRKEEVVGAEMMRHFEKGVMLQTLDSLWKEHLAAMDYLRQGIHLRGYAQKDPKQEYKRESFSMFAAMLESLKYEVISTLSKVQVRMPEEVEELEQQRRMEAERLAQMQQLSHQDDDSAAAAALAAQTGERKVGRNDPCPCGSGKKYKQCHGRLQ

SMILES | Percent Effect [1] | Percent Effect [2] | Percent Effect [3] | Percent Effect (Trypanosoma cruzi) | Percent Effect [4] | Percent Effect [5] | Percent Effect (Homo sapiens) | Percent Effect [6] | Percent Effect [7] | Percent Effect [8]
Cc1cncc(C2CCCN(C(=O)c3c[nH]c(=O)[nH]c3=O)C2)n1 (stereo not given) | 0.496% | 9.33% | -0.809% | -4.14% | 0.885% | 7.06% | 6.63% | 4.23% | 10% | -18.3%
O=C(NCCO)c1ccn(-c2ccc3ccccn23)n1 | -3.79% | -32.5% | -8.91% | 3.99% | -8.5% | 19.1% | 7.26% | 11.1% | -2.56% | -0.759%
CC1(C)OCC(CNC(=O)c2cnn(-c3cc(Cl)ccc3Cl)c2N)O1 (stereo not given) | 3.78% | 9.33% | -9.42% | -1.97% | 3.98% | 17.1% | 11.8% | 0% | 7.5% | -20.1%
Fc1ccc(-c2nnc(CN3CCn4c(nnc4C4CC4)C3)o2)cc1 | -4.82% | -18.7% | 2.87% | -3.81% | 1.77% | 3.99% | -0.798% | 10% | 15.4% | -6.37%
CCC(=O)N1CCCC1c1nccnc1Nc1nc(C)cc(C)n1 (stereo not given) | -0.0687% | 14.7% | 0.282% | 0.789% | 2.21% | 15.8% | 6.52% | 2.12% | 7.5% | -21.6%
Cc1nc(C)n(CC2CCCN2Cc2nc3ccccc3n2C)n1 (stereo not given) | -5.84% | 10.7% | 7.93% | 1.81% | 3.55% | 17.6% | 8.44% | 1.58% | 12.8% | -12.7%
CC(NC(=O)CN(C)S(C)(=O)=O)c1nnc2n1CCCCC2 (stereo not given) | 1.95% | 13% | 1.1% | -4.48% | -15% | 17.2% | 26.4% | -0.98% | 4.71% | -8.79%
Cn1ncc2c1NC(=O)CC2c1ccc(O)cc1 (stereo not given) | -7.41% | 0% | -2.98% | -8.63% | -6.64% | 11.3% | 30.7% | 0.532% | 4.88% | -4.05%
CN(C)CCCn1ccnc1C1CCCN(c2cc(N)ncn2)C1 (stereo not given) | -10.5% | 2.7% | 2.22% | -3.59% | -2.45% | 4.97% | -11% | 7.98% | 4.88% | 4.53%
Cc1cnn(CC2CCCN2C(=O)c2cc(Cl)ccc2F)c1 (stereo not given) | -1.32% | 2.6% | -6.93% | -0.933% | 5.12% | 4.91% | 10.8% | -1.96% | -2.35% | 2.99%
Cc1ccc(OCC(O)CN2CCC(Cn3cccn3)CC2)cc1 (stereo not given) | -0.525% | 7.79% | 7.42% | 0.373% | 4.3% | 7.89% | -3.3% | 10.8% | 23.5% | -5.78%

— ChEMBL document CHEMBL3988442, “University of Dundee, Small-Polar-MMV Screening Library” (2021)
